8 compounds from PubChem BioAssay can be followed below.

The test system of test [1] is Plasmodium falciparum Sir2 (PF13_0152, Sir2A). Description: Plasmodium falciparum Sir2A binding compounds – biochemical, small-molecule microarray, 635 nm fluorescence, primary screen (AID 1098).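 Also: score merges spot fluorescence intensity with its signal-to-noise ratio.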 To be noted: fluorescence 635 nm, higher = more signal.
Test [2] is described as follows: probe aDKK1 binding to arrayed compounds – biochemical, biotinylated probe, 635/667 nm fluorescence, primary screen (AID 1099).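 Also: score merges 667nm spot fluorescence with signal to noise across triplicate slides.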 To be noted: small-molecule microarray, higher = more signal.
Test [3] can be described thus: probe aCHRDL2 binding to arrayed compounds – biochemical, biotinylated probe, 635/667 nm fluorescence, primary screen (AID 1100). To be noted: small-molecule microarray, higher = more signal.
Test [4] in a line: change in splice reporter luminescence, either direction, cell-based, HEK293, spliceosome inhibition project, primary screen (AID 1101).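 Also: HEK293 cells carrying a splicing-competent luciferase reporter gene; test concentration not given here.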 The note with it: HEK293 splicing luciferase reporter, 24 h, higher = more signal, called active from +8 up or from −8 down.
In test [5] the target is Fibroblast growth factor 10 (Homo sapiens) (UniProt O15520). Description: compounds binding fibroblast growth factor 10 – biochemical, small-molecule microarray, 635 nm fluorescence, primary screen (AID 1102). The note with it: FGF10 binding, fluorescence 635 nm, higher = more signal.
Fibroblast growth factor 10 (Homo sapiens), sequence (O15520 whole entry, looked up): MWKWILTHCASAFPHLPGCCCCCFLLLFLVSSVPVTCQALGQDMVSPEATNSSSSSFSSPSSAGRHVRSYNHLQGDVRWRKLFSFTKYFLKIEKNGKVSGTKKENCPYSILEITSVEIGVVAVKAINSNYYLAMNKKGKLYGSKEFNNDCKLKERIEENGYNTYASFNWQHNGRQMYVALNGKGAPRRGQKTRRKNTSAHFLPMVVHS
Test [6] deals with glycogen synthase kinase-3 (GSK3A per assay name; protocol says GSK3B). Description: compounds binding glycogen synthase kinase-3 – biochemical, small-molecule microarray, 635 nm fluorescence, GSK3A, primary screen (AID 1103). Also: the record names both GSK3A and GSK3B. The note with it: fluorescence 635 nm, higher = more signal.
The target of test [7] is Epidermal growth factor receptor (Homo sapiens) (UniProt P00533). Description: compounds binding epidermal growth factor receptor – biochemical, small-molecule microarray, 635 nm fluorescence, primary screen (AID 1104).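 Also: score merges 667 nm emission intensity with spot signal to noise over triplicate slides.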 To be noted: EGFR binding, higher = more signal.
Epidermal growth factor receptor (Homo sapiens), sequence (P00533 whole entry, looked up): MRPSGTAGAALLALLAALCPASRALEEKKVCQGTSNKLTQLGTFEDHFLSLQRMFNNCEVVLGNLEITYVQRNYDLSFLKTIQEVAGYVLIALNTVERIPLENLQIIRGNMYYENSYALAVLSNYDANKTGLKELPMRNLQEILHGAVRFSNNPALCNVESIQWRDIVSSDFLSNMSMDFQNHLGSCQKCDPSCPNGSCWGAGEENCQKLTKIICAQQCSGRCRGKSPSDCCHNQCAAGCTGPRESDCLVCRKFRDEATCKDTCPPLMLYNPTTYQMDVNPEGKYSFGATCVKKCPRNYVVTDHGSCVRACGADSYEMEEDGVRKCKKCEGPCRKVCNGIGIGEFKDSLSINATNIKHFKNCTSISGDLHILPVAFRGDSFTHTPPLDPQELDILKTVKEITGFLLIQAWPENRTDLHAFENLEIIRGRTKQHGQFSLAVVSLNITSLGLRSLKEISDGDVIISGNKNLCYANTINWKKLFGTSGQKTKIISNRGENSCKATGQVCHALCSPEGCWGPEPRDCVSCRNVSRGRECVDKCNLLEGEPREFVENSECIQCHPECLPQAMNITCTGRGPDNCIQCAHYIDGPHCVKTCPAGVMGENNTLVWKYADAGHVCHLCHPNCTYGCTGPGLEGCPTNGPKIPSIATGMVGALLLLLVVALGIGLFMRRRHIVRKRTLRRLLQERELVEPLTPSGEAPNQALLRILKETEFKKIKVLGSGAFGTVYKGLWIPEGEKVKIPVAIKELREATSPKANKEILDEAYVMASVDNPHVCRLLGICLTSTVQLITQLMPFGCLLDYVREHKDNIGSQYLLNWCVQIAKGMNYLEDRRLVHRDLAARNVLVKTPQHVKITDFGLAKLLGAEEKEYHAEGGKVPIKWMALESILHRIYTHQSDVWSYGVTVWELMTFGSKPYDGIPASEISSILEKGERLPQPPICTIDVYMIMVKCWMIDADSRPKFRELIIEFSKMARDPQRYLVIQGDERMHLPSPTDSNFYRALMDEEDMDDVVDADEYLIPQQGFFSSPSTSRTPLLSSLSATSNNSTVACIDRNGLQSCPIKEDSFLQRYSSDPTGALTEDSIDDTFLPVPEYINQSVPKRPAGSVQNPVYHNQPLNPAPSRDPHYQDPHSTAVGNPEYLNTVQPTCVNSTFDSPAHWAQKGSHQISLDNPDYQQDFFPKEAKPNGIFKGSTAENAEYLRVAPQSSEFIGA
Test [8] concerns the target Follistatin-related protein 3 (Homo sapiens) (UniProt O95633). Description: compounds binding follistatin-related protein 3 – biochemical, small-molecule microarray, 635 nm fluorescence, primary screen (AID 1105).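 Also: score merges emission near 667 nm and signal to noise per printed spot across three slides.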 To be noted: FSTL3 binding, higher = more signal.
Test [9] deals with Dickkopf-related protein 1 (Homo sapiens) (UniProt O94907). Description: small molecules binding DKK1 protein – biochemical, small-molecule microarray, 635 nm fluorescence scan, primary screen (AID 1106).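 Also: score merges emission near 667 nm with signal to noise over three replicate slides.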 To be noted: higher = more signal.
Dickkopf-related protein 1 (Homo sapiens), sequence (O94907 whole entry, looked up): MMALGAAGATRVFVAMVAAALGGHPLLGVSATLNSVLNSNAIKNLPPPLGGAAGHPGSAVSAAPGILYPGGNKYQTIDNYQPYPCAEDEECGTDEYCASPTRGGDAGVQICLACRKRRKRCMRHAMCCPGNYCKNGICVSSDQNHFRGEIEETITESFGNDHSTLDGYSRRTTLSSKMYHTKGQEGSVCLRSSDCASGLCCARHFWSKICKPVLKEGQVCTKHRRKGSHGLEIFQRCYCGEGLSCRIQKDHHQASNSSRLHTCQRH
Test [10] relates to Inhibin beta A chain (activin A). Description: small molecules binding activin A – biochemical, small-molecule microarray, 635 nm fluorescence scan, primary screen (AID 1107).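 Also: mouse activin A protein probed at 4.33 µg/mL on printed slides; score merges bound-protein fluorescence near 667 nm with spot signal-to-noise.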 The note with it: INHBA, higher = more signal.
Test [11] has as its system Human papillomavirus type 1a protein E7 (residues 44-93). Description: small molecules binding HPV E7 44-93 – biochemical, small-molecule microarray, residues 44-93, 635 nm fluorescence, primary screen (AID 1108).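 Also: E7 fragment applied at 1 µg/mL in TBST for 1 h at 4 C; score combines spot fluorescence with its signal to noise ratio.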 To be noted: fluorescence 635 nm, higher = more signal.
Test [12] can be described thus: hepatitis C replication reporter changes, two-sided – Huh7 cells, luciferase reporter, HCV replication inhibitor project, primary screen (AID 1109).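 Also: huh7 hepatoma cells harbouring a luciferase neomycin HCV replicon reporter; luciferase luminescence as measure of HCV replicon replication; test concentration not given here.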 To be noted: Huh7 HCV replicon luciferase reporter, 48 h; higher = more signal. (In general: Reporter assays use an easily measured gene product as a stand-in for the process of interest.)
In test [13] the target is Left-right determination factor 2 (Homo sapiens) (UniProt O00292). Description: small molecules binding LEFTY2 protein – biochemical, small-molecule microarray, 635 nm fluorescence scan, primary screen (AID 1110). To be noted: higher = more signal.
Left-right determination factor 2 (Homo sapiens), sequence (O00292 whole entry, looked up): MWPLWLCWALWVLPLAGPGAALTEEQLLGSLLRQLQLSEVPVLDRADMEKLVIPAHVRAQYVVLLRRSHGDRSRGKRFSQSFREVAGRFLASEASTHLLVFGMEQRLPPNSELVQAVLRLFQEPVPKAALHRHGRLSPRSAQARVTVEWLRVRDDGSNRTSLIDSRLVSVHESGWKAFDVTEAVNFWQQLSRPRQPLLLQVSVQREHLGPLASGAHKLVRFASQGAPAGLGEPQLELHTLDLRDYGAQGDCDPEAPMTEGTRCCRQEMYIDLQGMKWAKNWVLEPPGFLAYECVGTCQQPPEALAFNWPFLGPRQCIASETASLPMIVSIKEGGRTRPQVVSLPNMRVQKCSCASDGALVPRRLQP
Test [14] has as its target Calmodulin-1 (Homo sapiens) (UniProt P0DP23). Description: small molecules binding calmodulin-1 with EGTA – biochemical, small-molecule microarray, Cy5-labelled CALM1, profiling panel (AID 1111).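 Also: labelled calmodulin applied in Tris saline Tween buffer holding calcium plus EGTA and DTT.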 To be noted: Cy5-CALM1 binding fluorescence, higher = more signal.
The target is the same in test [15]. Description: small molecules binding Ca-loaded calmodulin-1 – biochemical, small-molecule microarray, Cy5-labelled CALM1, plus calcium, artefact control for SMM control-protein annotation, profiling panel (AID 1112).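 Also: score merges spot fluorescence with signal to noise from triplicate slides.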 To be noted: Cy5-CALM1 binding fluorescence, higher = more signal.
Test [16] can be described thus: probe aWnt5a binding to arrayed compounds – biochemical, biotinylated probe, 635/667 nm fluorescence, primary screen (AID 1113).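 Also: score merges 667 nm fluorescence intensity with signal-to-noise per printed feature.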 To be noted: small-molecule microarray, higher = more signal.
Test [17] is described as follows: probe aShh binding to arrayed compounds – biochemical, biotinylated probe, 635/667 nm fluorescence, primary screen (AID 1114).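 Also: probe is biotin-labelled aShh protein from a stem cell growth factor screen; measures binding of labelled protein to compounds printed on the slide; score merges feature fluorescence at 667 nm with signal-to-noise.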 The note with it: small-molecule microarray, higher = more signal.
Test [18] can be described thus: probe aNog binding to arrayed compounds – biochemical, biotinylated probe, 635/667 nm fluorescence, primary screen (AID 1115).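 Also: probe is biotinylated aNog protein used at 0.15 µg/mL for 1 h at 4 C; z-score combines 667 nm fluorescence of each spot with its signal to noise.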 To be noted: small-molecule microarray, higher = more signal.
Test [19] concerns the target Torsin-1A-interacting protein 1 (Homo sapiens) (UniProt Q5JTV8). Description: compound microarray binding of lysate hLAP1 – cell lysate, small-molecule microarray, COS7 lysate, 635/667 nm fluorescence, primary screen (AID 1116). To be noted: 635 nm fluorescence, higher = more signal.
Test [20] deals with Alpha-bungarotoxin (Bungarus multicinctus) (UniProt P60615). The test can be described thus: compounds binding labelled alpha-BTX control protein – biochemical, small-molecule microarray, Alexa647 label, 635/667 nm fluorescence, artefact control for SMM control protein annotation, profiling panel (AID 1117). The note with it: alpha-BTX-A647 binding fluorescence, higher = more signal.
Alpha-bungarotoxin (Bungarus multicinctus), sequence (P60615 whole entry, looked up): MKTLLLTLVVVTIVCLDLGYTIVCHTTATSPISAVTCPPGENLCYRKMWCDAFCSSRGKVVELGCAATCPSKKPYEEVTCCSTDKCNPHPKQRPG

Activity calls are given as the source filed them.

Torsin-1A-interacting protein 1 (Homo sapiens), sequence (Q5JTV8 whole entry, looked up): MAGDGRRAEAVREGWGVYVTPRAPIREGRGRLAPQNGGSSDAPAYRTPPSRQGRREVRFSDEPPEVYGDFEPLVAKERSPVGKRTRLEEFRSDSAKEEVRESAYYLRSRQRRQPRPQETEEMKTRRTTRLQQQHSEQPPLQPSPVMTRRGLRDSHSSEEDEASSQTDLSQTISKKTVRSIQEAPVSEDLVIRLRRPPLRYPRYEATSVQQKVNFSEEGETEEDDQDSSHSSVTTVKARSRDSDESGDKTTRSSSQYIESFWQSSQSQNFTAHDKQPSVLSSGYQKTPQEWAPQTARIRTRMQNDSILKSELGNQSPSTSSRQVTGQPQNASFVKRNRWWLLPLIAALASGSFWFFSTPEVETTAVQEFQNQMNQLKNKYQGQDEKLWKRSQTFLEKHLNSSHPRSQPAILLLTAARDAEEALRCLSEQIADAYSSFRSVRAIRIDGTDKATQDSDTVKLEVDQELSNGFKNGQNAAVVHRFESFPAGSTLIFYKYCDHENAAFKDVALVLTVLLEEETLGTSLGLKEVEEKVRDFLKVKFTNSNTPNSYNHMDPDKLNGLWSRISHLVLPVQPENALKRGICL
Follistatin-related protein 3 (Homo sapiens), sequence (O95633 whole entry, looked up): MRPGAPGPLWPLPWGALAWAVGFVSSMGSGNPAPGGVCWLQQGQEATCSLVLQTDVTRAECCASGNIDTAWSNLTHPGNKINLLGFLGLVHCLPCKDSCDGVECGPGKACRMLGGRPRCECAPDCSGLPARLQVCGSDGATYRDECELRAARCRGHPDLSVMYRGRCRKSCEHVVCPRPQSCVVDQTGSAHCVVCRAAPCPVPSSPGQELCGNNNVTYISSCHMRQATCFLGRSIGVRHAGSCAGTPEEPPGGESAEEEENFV

For the compound `C=CC[C@@]1(C(=O)N2CCOCC2)N=C(c2ccc(OCCCO)cc2)O[C@@H]1c1ccccc1`, the composite z-score in test [1] is -0.406; in [2] it was 0.853; in [3], 0.845; in test [5], 0.293; in test [6] it was 0.175; in test [7] it was -0.622. Further, the composite z-score was -0.72 in test [8]; -0.191 in test [9]; 0.437 in test [10]; 0.0433 in [11]; -0.464 in test [13]; 0.0981 in test [14]. Further, the composite z-score in [15] is 0.0806; in test [16], -0.166; in test [17], -0.184; in test [18], 0.34; in test [19] it was 1.68; in [20], 2.84. For the same compound, the z-score was -0.462 (inactive) in test [4] and -0.802 in test [12].

Take `Cc1ccc(S[C@]2(C(=O)NCCCN(C)C)CC(=O)N(C3CCCCC3)[C@@H]2c2ccc(CO)cc2I)cc1`: the composite z-score in [1] is -0.939; in test [2] it was 0.956; in test [3], 1.14; in test [5], -0.582; in test [6], 0.219; in test [7], -1. For the same compound, the composite z-score in [8] is -0.593; in test [9] it was -0.256; in test [10], 1.14; in test [11], -1.32; in [13] it was -0.848; in [14] it was -0.454. Moreover, the composite z-score was 0.49 in test [15]; -0.0455 in test [16]; 0.173 in test [17]; 0.134 in [18]; 0.123 in test [19]; -0.693 in [20]. Besides, the z-score is -1.31 (inactive) in test [4] and -3.67 in [12].

Regarding `CCOC(=O)[C@H]1C/C=C/C[C@H](C(=O)OCC)C(=O)O[C@H]2[C@@H](OC)O[C@H](CO)[C@@H](OC(=O)Nc3ccc(Br)cc3)[C@@H]2OC1=O`, the composite z-score in test [1] is 0.895; in [2], -0.0855; in test [3], 0.68; in test [5], 0.217; in test [6] it was 1.02; in [7], 0.047. Also, the composite z-score was 0.576 in test [8]; 0.251 in test [9]; 0.706 in test [10]; 0.205 in test [11]; 0.561 in test [13]; 1.64 in test [14]. The composite z-score is 0.155 in test [15]; -0.0704 in test [16]; 0.0515 in test [17]; 1.5 in test [18]; 0.396 in [19]; 0.465 in test [20]. Moreover, the z-score in test [4] was -3.54 (inactive); in test [12], -3.56.

For the compound `CN(C)c1ccc(C(O)C2C=CC3C(=O)NC(=O)C3N2Nc2ccc(Cl)cc2Cl)cc1` (stereo not given), the composite z-score is 0.189 in test [1]; 0.88 in [2]; 1.09 in test [3]; 0.356 in [5]; 0.121 in [6]; -0.789 in test [7]. In addition, the composite z-score in [8] was 0.554; in test [9], -0.336; in test [10], 1.43; in [11], 1.36; in test [13], -1.14; in test [14], 0.615. Besides, the composite z-score in [15] is -0.327; in test [16], 0.0328; in test [17], 0.0993; in [18] it was 1.21; in [19] it was 0.0689; in [20], 0.359. For the same compound, the z-score is 0.701 (inactive) in test [4] and -0.0428 in test [12].

`COCCCNC(=O)[C@@]1(c2ccc([N+](=O)[O-])cc2)CC(=O)N(C2CCCCC2)[C@@H]1c1ccc(CO)cc1`: the composite z-score in [1] is -0.463; in test [2], -0.86; in test [3], -0.67; in test [5] it was 0.316; in test [6], 0.296; in test [7], -0.0545. Besides, the composite z-score in test [8] is -0.186; in test [9] it was -0.296; in test [10], -0.395; in test [11] it was 0.361; in test [13], -0.256; in test [14], -0.702. Further, the composite z-score was -0.762 in test [15]; -0.418 in [16]; -0.8 in [17]; -0.811 in [18]; -0.218 in test [19]; -0.374 in test [20]. The z-score in test [4] is -0.748 (inactive); in test [12] it was -0.558.

With `CO[C@H]1COC(=O)[C@@H](C)NC(=O)CC=C[C@@H](C)[C@H](OC)COC(=O)CC=C[C@@H]1C`, the composite z-score in test [1] is -1.61; in [2], -0.994; in test [3], -1.7; in test [5] it was 0.518; in [6] it was 0.442; in test [7] it was -0.805. Also, the composite z-score in test [8] was 1.34; in test [9], 1.2; in [10] it was 1.62; in test [11], -0.0307; in [13], 1.39; in [14], -1.88. For the same compound, the composite z-score is -2.99 in test [15]; -0.202 in test [16]; -0.153 in [17]; -0.559 in test [18]; -0.0099 in test [19]; -1.47 in test [20]. The z-score in test [4] is -1.59 (inactive); in test [12], -0.355.

Consider `C=CCNC(=O)[C@H]1[C@@H]2C(=O)O[C@@H](c3ccccc3)[C@@H](c3ccccc3)N2[C@@H](c2ccccc2OCCO)[C@]12C(=O)N(C(=O)OCCOC)c1ccc(C#CCNC(N)=O)cc12`, for which the composite z-score was determined as 1.28 in test [1]; 0.607 in [2]; 0.802 in [3]; 0.471 in [5]; 0.843 in [6]; 0.158 in test [7]. Further, the composite z-score in test [8] turned out to be 0.507; in [9], 0.111; in test [10] it was 0.889; in test [11] it was 0.0146; in test [13], 0.398; in test [14] it was 1.63. The composite z-score is 0.559 in test [15]; -0.124 in [16]; -0.0011 in test [17]; 0.672 in [18]; 1.23 in test [19]; 1.81 in [20]. For the same compound, the z-score in [4] is -0.294 (inactive); in [12] it was -1.08.

In the case of `C#CCNC(/C=C/c1ccccc1)CO` (stereo not given), the composite z-score in test [1] was 0.0921; in test [2], -0.234; in test [3] it was -0.565; in test [5], 0.311; in test [6], 0.149; in [7], 0.553. In addition, the composite z-score in test [8] is 0.326; in test [9], 0.545; in test [10], 0.394; in test [11] it was 0.105; in test [13], 0.421; in [14] it was -0.0934. For the same compound, the composite z-score in test [15] is -0.448; in test [16] it was -0.172; in test [17], 0.0121; in test [18], -0.0784; in test [19], 0.296; in test [20], 0.331. Besides, the z-score is 0.00978 (inactive) in test [4] and 0.501 in [12].
